In PubChem BioAssay AID1347076 (National Center for Advancing Translational Sciences (NCATS), 2019):
Among all 400,000 compounds or so, about 13,000 (3.2%) were called active. Not shown: some 18% with an inconclusive outcome. What follows is part of a selection rich in actives, with near analogues and random picks from the rest. Values without a mark were called inactive. The call rests on the fitted dose curve; in most records, active means well fitted cell-killing curve with a large enough effect; inconclusive means small, poorly fitted or top-dose-only effect, or effect the other way; inactive means flat fitted curve, though single readings scatter.

Assay: qHTS assay for MDR1-selective chemotherapeutics: Primary screen using the drug-selected MDR subline cells KB-V1; further: nearly all actives have a fitted effect of over 60% in size
Settings: KB-V1 MDR cells viability, CellTiter-Glo, 72 h; series mostly up to 46.1 µM; activity change, negative = cytotoxicity: at the top concentration
Procedure, shortened: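 Drug-selected KB-V1 cells, grown in DMEM lacking phenol red with 10% FBS, receive compound titrations; after three days at 37 degrees C, surviving cell ATP is quantified by CellTiter-Glo luminescence and responses normalized and curve-fitted.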
On the % scale 0 is the no-effect control and ±100 the full control effect; potency means the concentration at half of the fitted maximal effect.

Row | Structure (SMILES) | activity change, negative = cytotoxicity [%] | Potency
1 | CC(C)(C)OC(=O)NNc1c2ccccc2nc2ccccc12 | – | 9.2 µM (active)
2 | COc1cc(C(=O)OCCCN2CCOCC2)cc(OC)c1OC | -11.7 | –
3 | CCCNC(=O)CSc1nc(Cc2ccccc2)nc2ccccc12 | -19.6 | –
4 | CN1CCN(CCCCOc2ccccc2-c2ccccc2)CC1 | 9.51 | –
5 | CCc1ccccc1OCC(=O)Nc1nnc(C2CC2)s1 | -5.12 | –
6 | CC(Nc1nc(C(F)(F)F)nc2ccccc12)c1cccs1 (configuration not stated) | – | inactive
7 | COc1ccc(NC(=O)CCC(=O)N2CCN(S(=O)(=O)c3ccc(C)cc3)CC2)c(OC)c1 | -3.16 | –
8 | Cc1ccc(NC(=O)c2ccco2)cc1 | -11.2 | –
9 | Oc1c(C(c2ccccn2)N2CCOCC2)ccc2cccnc12 (configuration not stated) | -27.6 | –
10 | Cn1c(=O)c2c(nc(Br)n2CCSc2nc3ccccc3o2)n(C)c1=O | – | 6.51 µM (active)
11 | Cc1ccc(S(=O)(=O)N(C)C)cc1NC(=O)/C=C/c1cccs1 | – | 14.6 µM (active)
12 | COCCCn1c(=O)/c(=C/c2ccccc2OC(C)C)s/c1=C(\C#N)C(=O)Nc1ccc(C(=O)O)cc1 | -5.04 | –
13 | COc1ccc(-c2cc(NC=O)c3ncc(-c4cccc(C(=O)N(C)C)c4)n3c2)c(OC)c1 | 6.08 | –
14 | CCCn1c(N)c(C(=O)CSc2nnc(Cc3cccs3)n2C2CC2)c(=O)[nH]c1=O | 3.91 | –
15 | CCOC(=O)C1C(=O)C=C(c2ccc(OC)cc2)CC1c1ccco1 (configuration not stated) | – | 11.6 µM (active)
16 | COc1ccc(/C(N)=N/OC(=O)Cc2ccccc2)cc1 | 19 | –
17 | Cc1ccc(S(=O)(=O)Cc2cc(-c3ccc(Cl)cc3)no2)cc1 | -17.3 | –
18 | COc1ccc(S(=O)(=O)Nc2cccnc2)c(Cl)c1Cl | -23.8 | –
19 | O=C(CN1CCN(S(=O)(=O)c2ccc(F)cc2)CC1)NC1CC1 | 12.1 | –
20 | COC(=O)c1cc(NC(=O)c2cc(C(C)(C)C)nn2Cc2cccc(C)c2)ccc1N1CCOCC1 | – | 8.2 µM (active)
21 | CCCCCCCCN1C(=O)[C@H](CC(=O)NCc2cccc3ccccc23)C[C@@]2(C(=O)OC)CCCCC=C12 | -23.6 | –
22 | Cc1ccc(S(=O)(=O)CCC(=O)OCC(=O)N(C)C2CCS(=O)(=O)C2)cc1 (configuration not stated) | -3.87 | –
23 | CN(N=O)c1ccc(C=C2c3ccccc3-c3ccccc32)cc1 | 3.84 | –
24 | O=C(NCc1nnnn1-c1ccc(Cl)cc1)c1ccc([N+](=O)[O-])o1 | -15.6 | –
25 | CCNC(=O)c1cc2c(c(-c3cccc(-c4cncnc4)c3)n1)[C@H](CCO)N(C(C)=O)C2 | -5.46 | –

Row | Structure (SMILES) | activity change, negative = cytotoxicity [%] | Potency
26 | N=c1c2c(-c3ccccc3)c(-c3ccccc3)oc2ncn1Cc1ccco1 | – | 16.4 µM (active)
27 | CCOC1=C2[C@H]([C@H]3C(=O)N(c4ccccc4)C(=O)[C@H]3C1)[C@@H](c1ccccc1)N(S(=O)(=O)c1ccc(C)cc1)[C@H]2c1ccccc1 | 9.91 | –
28 | Cc1onc(NC(=O)c2ccc([N+](=O)[O-])o2)c1Br | 0 | –
29 | Cc1cc(C)c2[nH]c(=O)c(CN(Cc3ccccc3)C(=S)NCCCN(C)C)cc2c1 | 20.3 | –
30 | Cc1ccc(C)c(N2CCN(C(=O)Cn3ncc4c(=O)oc5ccc(C)cc5c43)CC2)c1 | 6.55 | –
31 | CN1CCN(C2Cc3ccc(Cl)cc3Sc3ccc(F)cc32)CC1 (configuration not stated) | – | 16.4 µM (active)
32 | O=C(Nc1nnc(-c2ccc(Cl)cc2)o1)c1ccccc1Br | – | 6.51 µM (active)
33 | CCc1nn(CCCN2CCN(c3cccc(Cl)c3)CC2)c(=O)n1CCOc1ccccc1 | – | 6.51 µM (active)
34 | COc1ccc(C)cc1NC(=O)COCc1cc(-c2cccs2)on1 | -7.37 | –
35 | Cn1c(-c2ccc(F)cc2)cnc1SCC(=O)NCc1ccco1 | -15.2 | –
36 | CCN(CC)c1nc(C#N)nc(OC)n1 | -5.8 | –
37 | O=C1CCC(=O)N1CCC(=O)N(C(=O)NC1CCCCC1)C1CCCCC1 | -20.2 | –
38 | O=C(Cn1c(-c2ccc(Cl)cc2)noc1=O)N1CCN(c2ccccc2F)CC1 | – | 9.2 µM (active)
39 | CC(C)(C)OC(=O)N(Cc1ccco1)S(=O)(=O)c1ccccc1Br | -12.2 | –
40 | CC1CCCCN1CC(=O)N1CCCc2c1c(=O)oc1ccc(OCc3ccccc3)cc21 (configuration not stated) | -18 | –
41 | C#CCNC(=O)C[C@@H]1C[C@@]2(C(=O)OCC)CCCC=C2N(Cc2ccco2)C1=O | 0 | –
42 | CC(=O)NCCNC(=O)c1cc(-c2cccc3ccccc23)nc2ccccc12 | -9.24 | –
43 | CCCN(Cc1cc2cccc(C)c2[nH]c1=O)S(C)(=O)=O | 0 | –
44 | O=C(NCc1ccco1)c1cc2sccc2n1Cc1ccc(F)cc1 | – | 16.4 µM (active)
45 | O=C(COC(=O)c1ccccc1O)NCc1ccco1 | 27.6 | –
46 | CC(C)(C)S(=O)N1Cc2cc(C(=O)NCCCN3CCOCC3)nc(-c3cccc(-c4cc5ccccc5o4)c3)c2[C@H]1CCO (some centres not stated) | -18.9 | –
47 | Cc1nc(/N=C(\N)NC(=O)NC2CCCCC2)nc2ccccc12 | – | 5.17 µM (active)
48 | CCn1c(C(O)c2cc(OC)ccc2OC)nc2ccccc21 (configuration not stated) | 0 | –
49 | COc1cccc(NC(=O)CN(C)C(=O)Cc2ccc(Cl)cc2Cl)c1 | -6.54 | –
50 | NC(=O)Cn1cc(/C=N\NS(=O)(=O)c2ccccc2)c2ccccc21 | 0 | –

Row | Structure (SMILES) | activity change, negative = cytotoxicity [%] | Potency
51 | COc1ccccc1-c1n[nH]nc1C1=CC(=O)CC(C)(C)C1 | 9.54 | –
52 | COCCNC(=O)C1(C)CCCN(Cc2cccc(F)c2)C1 (configuration not stated) | 5.35 | –
53 | CCOC(=O)c1c(NC(=O)Cn2nc(C(F)(F)F)cc2C)sc2c1CCC2 | – | 20.6 µM (active)
54 | COc1ccc(C(=O)NCc2nnc(SCCOc3ccccc3)n2C)cc1 | -6.27 | –
55 | COc1cc(S(=O)(=O)N2CCN=C2c2ccccc2)ccc1Cl | – | 16.4 µM (active)
56 | Cc1cc(S(=O)(=O)NC2CCCC2)ccc1-n1cnnn1 | 0.365 | –
57 | C[C@@H]1CN([C@H](C)CO)C(=O)CCCn2nncc2CO[C@@H]1CN(C)S(=O)(=O)c1cccc(C#N)c1 | -22.1 | –
58 | CN(C(=O)COC(=O)CNC(=O)C12CC3CC(CC(C3)C1)C2)c1ccccc1 | -4.54 | –
59 | Cc1ccc(S(=O)(=O)c2cn(Cc3ccccc3)c3cc(N4CCCC4)c(F)cc3c2=O)c(C)c1 | -14.3 | –
60 | CCOc1cc(N2CCOCC2)c(OCC)cc1NC(=O)COc1cccc2cccnc12 | – | 5.17 µM (active)
61 | CCOC(=O)c1c(C)oc2ccc(OCC(=O)N(CC)CC)cc12 | 0 | –
62 | C[C@H](O)[C@@H]1C(=O)N2CCc3c([nH]c4ccccc34)[C@@H]2C[C@@H]1N(C)C(=O)Nc1ccc(F)cc1 | 0.0676 | –
63 | O=C(NCc1cccnc1)c1ccc2nc([C@@H]3O[C@H](CO)[C@H](O)[C@H](O)[C@H]3O)[nH]c2c1 | -1.88 | –
64 | COc1ccc(CNS(=O)(=O)c2cc(-c3cc(C)no3)ccc2C(C)C)cc1 | – | 13 µM (active)
65 | COc1ccc(Br)cc1C(=O)NC(=S)Nc1cc(-c2nc3ccccc3[nH]2)ccc1C | -18.6 | –
66 | COC(C(=O)Nc1ccc(S(=O)(=O)Nc2ccc(C)c(C)c2)cc1)c1ccccc1 (configuration not stated) | – | 20.6 µM (active)
67 | O=S1(=O)CC(N2CCN(CCO)CC2)CN1Cc1cn(Cc2cccc(Cl)c2)nn1 (configuration not stated) | -3.69 | –
68 | CN(C)c1ccc(/C=N\Nc2ccc([N+](=O)[O-])cc2[N+](=O)[O-])cc1Cl | -16.2 | –
69 | O=C(Nc1cccc2cccnc12)c1cccc(Cl)c1 | 16.8 | –
70 | Cc1cc(C(=O)OCC(=O)N2C(C)CCCC2C)c2ccccc2n1 (configuration not stated) | -17.1 | –
71 | CC1(C(=O)NS(=O)(=O)c2cccc(OC(F)F)c2)CCN1C(=O)COc1ccc(Cl)cc1 (configuration not stated) | 3.1 | –
72 | Cc1ccc(S(=O)(=O)Oc2ccc(/C=N/NC(=O)c3ccncc3)cc2)cc1 | -2.26 | –
73 | COc1ccc(N2C(=O)CS(=O)(=O)C23C(=O)N(Cc2ccc(C)cc2)c2ccccc23)cc1Cl (configuration not stated) | 3.01 | –
74 | c1ccc(Cc2c(-c3ccco3)nc3c4ccccc4ccn23)cc1 | -25.8 | –
75 | O=C1c2ccccc2C(=O)N1CCCc1nc(-c2ccccc2)no1 | – | 18.4 µM (active)

Row | Structure (SMILES) | activity change, negative = cytotoxicity [%] | Potency
76 | Cc1cccc(Nc2nc(-c3ccccc3)cs2)n1 | 3.01 | –
77 | COc1ccccc1N1CCN(c2ncnc3onc(-c4cccc(Cl)c4)c23)CC1 | 5.03 | –
78 | O=C(c1ccccc1)N1CCN(c2cc(-c3ccccc3)nc3cc(-c4cccc(Cl)c4)nn23)CC1 | -14.3 | –
79 | CN(C)c1cccc(NC(=O)c2ccc(-c3ccc(F)c(F)c3)c3ccoc23)c1 | -1.95 | –
80 | Cc1ccc(S(=O)(=O)N[C@H]2CCC[C@@H]2O)cc1 | 2.83 | –
81 | Cc1ccccc1Nc1nnc(SCC(=O)c2cc3ccccc3o2)s1 | 0 | –
82 | C[C@H]1CCC(=O)N([C@H](CSc2ccccc2)Cc2ccccc2)CC1 | -9.51 | –
83 | C[C@H](CO)N1C[C@H](C)[C@H](CN(C)C(=O)Nc2ccc3c(c2)OCO3)Oc2ncc(Br)cc2C1=O | 0 | –
84 | CC1(Oc2cccc(F)c2)CCN(Cc2ccccc2OC(F)F)C1 (configuration not stated) | 5.33 | –
85 | CCOC(=O)C1CCCN(C(=O)c2ccc(C)c(F)c2)CC1 (configuration not stated) | 2.89 | –
86 | CN(Cc1cnccn1)C(=O)c1cc(COc2cccc(C(F)(F)F)c2)on1 | -13.2 | –
87 | O=S1(=O)CC(N2CCN(Cc3ccccc3F)CC2)CN1Cc1cn(Cc2cccc(C(F)(F)F)c2)nn1 (configuration not stated) | 6.44 | –
88 | Cc1ccc(C(=O)N[C@H](C(=O)N2CCN(c3ncccn3)CC2)C(C)C)cc1 | -6.89 | –
89 | CCNC(=O)C1CCCN(C(=O)c2ccc(OC)cc2OC)CC1 (configuration not stated) | 2.93 | –
90 | COc1ccc(N2CCN(S(=O)(=O)c3ccc(-c4coc(C)n4)cc3)CC2)cc1 | 0 | –
91 | COCCn1cnnc1SCC(=O)Nc1cccc(S(=O)(=O)N2CCCCC2)c1 | -21.2 | –
92 | Cc1ccccc1NC(=O)c1cc(S(=O)(=O)Nc2cccc(C(=O)O)c2)ccc1Cl | 28 | –
93 | O=C1c2cccc(OCC(=O)N3N=C(c4cccs4)CC3c3ccc(F)cc3)c2CCN1Cc1ccccc1 (configuration not stated) | – | 1.64 µM (active)
94 | COc1cccc(/C=C/C(=O)OCC(=O)N2CCN(c3ccccc3)CC2)c1 | -12.1 | –
95 | COc1ccc(-c2ccc(CN3C(C(C)C)C(=O)N(Cc4cn(CC5CCCCC5)nn4)CCS3(=O)=O)cc2)cn1 (configuration not stated) | -16.7 | –
96 | COc1ccc(N2C(=O)C(CC(=O)Nc3ccc(F)cc3)N(CCc3cccs3)C2=O)cc1 (configuration not stated) | – | 18.4 µM (active)
97 | C/C(=N\NC(=O)CSc1nc2ccccc2c(=O)n1-c1ccccc1C)c1cccs1 | – | 2.31 µM (active)
